About 2,000 (36%) of roughly 5,500 compounds were called active. About 18% were inconclusive and are not listed. Rule as the data show it: active = normalized growth mostly below about 0.91 (no sharp cut-off); inconclusive = no clear call, values can overlap the other calls; inactive = mostly above about 0.92. The list shows a part of the results.
Assay: chemical genetic growth profiling, strain panel (AID 1159580);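 also: tested at 20 µM; growth read once vehicle control cultures reached saturation at 30 °C; 1 = growth at the plate median or of vehicle wells; lower values mean less growth of the strain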
Conditions: growth OD

Measured: normalized growth

CC(=O)O[C@@H]1CC2C(C)(C)[C@H](O)C=C[C@]2(C)C2CC[C@]3(C)C(=CC(=O)O[C@H]3c3ccoc3)[C@@]21C (stereo partly specified)
inactive: S. cerevisiae deletion strains, locus YAL021C, strain ccr4, hits give low values 0.971 | S. cerevisiae deletion strains, locus YAL026C, strain drs2, hits give low values 0.983 | S. cerevisiae deletion strains, locus YAL030W, strain snc1, hits give low values 0.974 | S. cerevisiae deletion strains, locus YBL061C, strain skt5, hits give low values 0.987 | S. cerevisiae deletion strains, locus YBR009C, strain hhf1, hits give low values 0.984 | S. cerevisiae deletion strains, locus YBR021W, strain FUR4, hits give low values 0.987 | S. cerevisiae deletion strains, locus YBR023C, strain chs3, hits give low values 0.993 | S. cerevisiae deletion strains, locus YBR171W, strain sec66, hits give low values 0.988 | S. cerevisiae deletion strains, locus YBR229C, strain ROT2, hits give low values 0.996 | S. cerevisiae deletion strains, locus YBR231C, strain swc5, hits give low values 0.99 | S. cerevisiae deletion strains, locus YBR279W, strain paf1, hits give low values 0.99 | S. cerevisiae deletion strains, locus YCL011C, strain gbp2, hits give low values 0.996 | S. cerevisiae deletion strains, locus YCL016C, strain dcc1, hits give low values 0.995 | S. cerevisiae deletion strains, locus YCL029C, strain bik1, hits give low values 1.01 | S. cerevisiae deletion strains, locus YCL061C, strain MRC1, hits give low values 1 | S. cerevisiae deletion strains, locus YCL069W, strain vba3, hits give low values 0.994 | S. cerevisiae deletion strains, locus YCR088W, strain abp1, hits give low values 0.983 | S. cerevisiae deletion strains, locus YDL005C, strain med2, hits give low values 0.967 | S. cerevisiae deletion strains, locus YDL035C, strain GPR1, hits give low values 1.03 | S. cerevisiae deletion strains, locus YDL040C, strain nat1, hits give low values 0.983 | S. cerevisiae deletion strains, locus YDL074C, strain BRE1, hits give low values 0.999 | S. cerevisiae deletion strains, locus YDL101C, strain DUN1, hits give low values 1.01 | S. cerevisiae deletion strains, locus YDL185W, strain tfp1, hits give low values 1.01 | S. cerevisiae deletion strains, locus YDL192W, strain arf1, hits give low values 1.01 | S. cerevisiae deletion strains, locus YDR001C, strain nth1, hits give low values 0.976 | S. cerevisiae deletion strains, locus YDR069C, strain doa4, hits give low values 0.978 | S. cerevisiae deletion strains, locus YDR101C, strain arx1, hits give low values 1.02 | S. cerevisiae deletion strains, locus YDR137W, strain rgp1, hits give low values 0.956 | S. cerevisiae deletion strains, locus YDR159W, strain sac3, hits give low values 0.962 | S. cerevisiae deletion strains, locus YDR162C, strain NBP2, hits give low values 1.02 | S. cerevisiae deletion strains, locus YDR195W, strain ref2 0.969 | S. cerevisiae deletion strains, locus YDR297W, strain sur2, hits give low values 0.973 | S. cerevisiae deletion strains, locus YDR318W, strain mcm21, hits give low values 1 | S. cerevisiae deletion strains, locus YDR334W, strain swr1, hits give low values 0.972 | S. cerevisiae deletion strains, locus YDR335W, strain msn5, hits give low values 0.975 | S. cerevisiae deletion strains, locus YDR388W, hits give low values 1 | S. cerevisiae deletion strains, locus YDR392W, strain spt3, hits give low values 0.989 | S. cerevisiae deletion strains, locus YDR502C, strain sam2, hits give low values 1.01 | S. cerevisiae deletion strains, locus YEL003W, strain gim4, hits give low values 0.985 | S. cerevisiae deletion strains, locus YEL037C, strain rad23, hits give low values 0.984 | S. cerevisiae deletion strains, locus YEL061C, strain CIN8 (second series), hits give low values 0.988 | S. cerevisiae deletion strains, locus YEL061C, strain CIN8, hits give low values 1 | S. cerevisiae deletion strains, locus YER015W, strain faa2, hits give low values 0.991 | S. cerevisiae deletion strains, locus YER016W, strain bim1, hits give low values 0.993 | S. cerevisiae deletion strains, locus YER110C, hits give low values 0.996 | S. cerevisiae deletion strains, locus YER111C, strain swi4, hits give low values 0.975 | S. cerevisiae deletion strains, locus YER155C, strain BEM2 (second series), hits give low values 0.985 | S. cerevisiae deletion strains, locus YER155C, strain BEM2, hits give low values 0.997 | S. cerevisiae deletion strains, locus YER167W, strain BCK2, hits give low values 1.01 | S. cerevisiae deletion strains, locus YFR010W, strain ubp6, hits give low values 0.97 | S. cerevisiae deletion strains, locus YGL078C, strain dbp3, hits give low values 1 | S. cerevisiae deletion strains, locus YGL086W, strain mad1, hits give low values 0.993 | S. cerevisiae deletion strains, locus YGL167C, strain pmr1, hits give low values 0.987 | S. cerevisiae deletion strains, locus YGL173C, strain kem1, hits give low values 0.977 | S. cerevisiae deletion strains, locus YGL227W, strain vid30, hits give low values 0.989 | S. cerevisiae deletion strains, locus YGL240W, strain doc1, hits give low values 0.993 | S. cerevisiae deletion strains, locus YGL248W, strain PDE1, hits give low values 1.01 | S. cerevisiae deletion strains, locus YGL253W, strain hxk2, hits give low values 0.985 | S. cerevisiae deletion strains, locus YGR135W, strain pre9, hits give low values 1 | S. cerevisiae deletion strains, locus YGR229C, strain SMI1, hits give low values 1.04 | S. cerevisiae deletion strains, locus YGR252W, strain gcn5, hits give low values 0.97 | S. cerevisiae deletion strains, locus YHR013C, strain ard1, hits give low values 0.98 | S. cerevisiae deletion strains, locus YHR027C, strain rpn1, hits give low values 0.994 | S. cerevisiae deletion strains, locus YHR030C, strain SLT2, hits give low values 1.01 | S. cerevisiae deletion strains, locus YHR079C, strain IRE1 (second series), hits give low values 1 | S. cerevisiae deletion strains, locus YHR094C, strain hxt1, hits give low values 1 | S. cerevisiae deletion strains, locus YHR129C, strain ARP1, hits give low values 1.01 | S. cerevisiae deletion strains, locus YHR142W, strain chs7, hits give low values 0.993 | S. cerevisiae deletion strains, locus YHR200W, strain rpn10, hits give low values 1 | S. cerevisiae deletion strains, locus YIL066C, strain RNR3, hits give low values 1 | S. cerevisiae deletion strains, locus YIL073C, strain SPO22, hits give low values 1.01 | S. cerevisiae deletion strains, locus YIL125W, strain kgd1, hits give low values 0.99 | S. cerevisiae deletion strains, locus YIR030C, strain dcg1, hits give low values 0.997 | S. cerevisiae deletion strains, locus YJL092W, strain hpr5, hits give low values 0.984 | S. cerevisiae deletion strains, locus YJL095W, strain BCK1 (second series), hits give low values 0.981 | S. cerevisiae deletion strains, locus YJL095W, strain BCK1, hits give low values 1.02 | S. cerevisiae deletion strains, locus YJL115W, strain asf1, hits give low values 0.964 | S. cerevisiae deletion strains, locus YJL129C, strain trk1, hits give low values 0.988 | S. cerevisiae deletion strains, locus YJL134W, strain LCB3, hits give low values 1.01 | S. cerevisiae deletion strains, locus YJL154C, strain vps35, hits give low values 0.981 | S. cerevisiae deletion strains, locus YJL164C, strain tpk1, hits give low values 0.991 | S. cerevisiae deletion strains, locus YJL166W, strain qcr8, hits give low values 0.993 | S. cerevisiae deletion strains, locus YJL168C, strain set2, hits give low values 0.99 | S. cerevisiae deletion strains, locus YJL187C, strain SWE1 (second series), hits give low values 1.01 | S. cerevisiae deletion strains, locus YJL187C, strain SWE1, hits give low values 0.986 | S. cerevisiae deletion strains, locus YKL009W, strain mrt4, hits give low values 0.993 | S. cerevisiae deletion strains, locus YKL068W, hits give low values 1.01 | S. cerevisiae deletion strains, locus YKL085W, strain MDH1 (second series), hits give low values 0.997 | S. cerevisiae deletion strains, locus YKL085W, strain MDH1, hits give low values 0.997 | S. cerevisiae deletion strains, locus YKL160W, strain elf1, hits give low values 0.992 | S. cerevisiae deletion strains, locus YKL190W, strain CNB1, hits give low values 1.01 | S. cerevisiae deletion strains, locus YKR001C, strain vps1, hits give low values 1 | S. cerevisiae deletion strains, locus YKR026C, strain gcn3, hits give low values 0.99 | S. cerevisiae deletion strains, locus YKR091W, strain srl3, hits give low values 0.99 | S. cerevisiae deletion strains, locus YLL001W, strain dnm1, hits give low values 0.983 | S. cerevisiae deletion strains, locus YLL026W, hits give low values 0.987 | S. cerevisiae deletion strains, locus YLL041C, strain sdh2, hits give low values 0.985 | S. cerevisiae deletion strains, locus YLR027C, strain aat2, hits give low values 0.979 | S. cerevisiae deletion strains, locus YLR039C, strain RIC1, hits give low values 1.07 | S. cerevisiae deletion strains, locus YLR058C, strain SHM2, hits give low values 1 | S. cerevisiae deletion strains, locus YLR102C, strain apc9, hits give low values 0.998 | S. cerevisiae deletion strains, locus YLR221C, strain rsa3, hits give low values 0.993 | S. cerevisiae deletion strains, locus YLR258W, strain gsy2, hits give low values 0.998 | S. cerevisiae deletion strains, locus YLR262C, strain YPT6 (second series), hits give low values 0.978 | S. cerevisiae deletion strains, locus YLR268W, strain sec22, hits give low values 0.997 | S. cerevisiae deletion strains, locus YLR320W, strain mms22, hits give low values 0.991 | S. cerevisiae deletion strains, locus YLR342W, strain FKS1 (second series), hits give low values 1.01 | S. cerevisiae deletion strains, locus YLR342W, strain FKS1, hits give low values 0.991 | S. cerevisiae deletion strains, locus YLR357W, strain rsc2, hits give low values 0.947 | S. cerevisiae deletion strains, locus YLR370C, strain arc18, hits give low values 0.992 | S. cerevisiae deletion strains, locus YLR371W, strain rom2, hits give low values 1 | S. cerevisiae deletion strains, locus YLR384C, strain iki3, hits give low values 1 | S. cerevisiae deletion strains, locus YLR418C, strain cdc73, hits give low values 0.98 | S. cerevisiae deletion strains, locus YML016C, strain PPZ1, hits give low values 1 | S. cerevisiae deletion strains, locus YML032C, strain rad52, hits give low values 0.991 | S. cerevisiae deletion strains, locus YML120C, strain ndi1, hits give low values 0.994 | S. cerevisiae deletion strains, locus YML124C, strain tub3, hits give low values 1 | S. cerevisiae deletion strains, locus YMR058W, strain fet3, hits give low values 0.974 | S. cerevisiae deletion strains, locus YMR078C, strain ctf18, hits give low values 0.992 | S. cerevisiae deletion strains, locus YMR125W, strain sto1, hits give low values 0.978 | S. cerevisiae deletion strains, locus YMR129W, hits give low values 0.999 | S. cerevisiae deletion strains, locus YMR205C, strain PFK2, hits give low values 0.98 | S. cerevisiae deletion strains, locus YMR223W, strain ubp8, hits give low values 1 | S. cerevisiae deletion strains, locus YMR231W, strain pep5, hits give low values 0.967 | S. cerevisiae deletion strains, locus YMR307W, strain GAS1, hits give low values 0.99 | S. cerevisiae deletion strains, locus YNL067W, strain RPL9B, hits give low values 1.02 | S. cerevisiae deletion strains, locus YNL071W, strain lat1, hits give low values 0.991 | S. cerevisiae deletion strains, locus YNL128W, strain TEP1, hits give low values 1.02 | S. cerevisiae deletion strains, locus YNL209W, strain ssb2, hits give low values 0.998 | S. cerevisiae deletion strains, locus YNL233W, strain BNI4, hits give low values 1.02 | S. cerevisiae deletion strains, locus YNL248C, strain rpa49, hits give low values 0.966 | S. cerevisiae deletion strains, locus YNL250W, strain rad50, hits give low values 0.996 | S. cerevisiae deletion strains, locus YNL271C, strain bni1, hits give low values 1 | S. cerevisiae deletion strains, locus YNL298W, strain CLA4, hits give low values 1.01 | S. cerevisiae deletion strains, locus YNL307C, strain MCK1, hits give low values 0.995 | S. cerevisiae deletion strains, locus YNL322C, strain KRE1 (second series), hits give low values 1 | S. cerevisiae deletion strains, locus YNL322C, strain KRE1, hits give low values 1.01 | S. cerevisiae deletion strains, locus YNR049C, strain mso1, hits give low values 0.987 | S. cerevisiae deletion strains, locus YNR052C, strain pop2, hits give low values 0.995 | S. cerevisiae deletion strains, locus YOL012C, strain htz1 1.25 | S. cerevisiae deletion strains, locus YOL147C, strain pex11, hits give low values 0.996 | S. cerevisiae deletion strains, locus YOR001W, strain rrp6, hits give low values 0.984 | S. cerevisiae deletion strains, locus YOR061W, strain CKA2, hits give low values 0.997 | S. cerevisiae deletion strains, locus YOR069W, strain VPS5, hits give low values 1 | S. cerevisiae deletion strains, locus YOR070C, strain gyp1, hits give low values 1.01 | S. cerevisiae deletion strains, locus YOR080W, strain dia2, hits give low values 0.995 | S. cerevisiae deletion strains, locus YOR083W, strain WHI5, hits give low values 0.994 | S. cerevisiae deletion strains, locus YOR106W, strain vam3, hits give low values 0.99 | S. cerevisiae deletion strains, locus YOR136W, strain idh2, hits give low values 1 | S. cerevisiae deletion strains, locus YOR144C, strain elg1, hits give low values 0.999 | S. cerevisiae deletion strains, locus YOR184W, strain ser1, hits give low values 1.01 | S. cerevisiae deletion strains, locus YOR265W, strain rbl2, hits give low values 0.979 | S. cerevisiae deletion strains, locus YOR270C, strain vph1, hits give low values 0.914 | S. cerevisiae deletion strains, locus YOR290C, strain snf2, hits give low values 1 | S. cerevisiae deletion strains, locus YOR316C, strain cot1, hits give low values 0.999 | S. cerevisiae deletion strains, locus YPL051W, strain arl3, hits give low values 0.995 | S. cerevisiae deletion strains, locus YPL078C, strain atp4, hits give low values 0.989 | S. cerevisiae deletion strains, locus YPL106C, strain sse1, hits give low values 0.998 | S. cerevisiae deletion strains, locus YPL240C, strain hsp82, hits give low values 0.995 | S. cerevisiae deletion strains, locus YPL241C, strain CIN2, hits give low values 1.01 | S. cerevisiae deletion strains, locus YPR119W, strain clb2, hits give low values 0.994 | S. cerevisiae deletion strains, locus YPR141C, strain kar3, hits give low values 0.993 | S. cerevisiae deletion strains, locus YPR163C, strain tif3, hits give low values 0.994 | S. cerevisiae deletion strains, locus YPR167C, strain met16, hits give low values 0.996 | S. cerevisiae deletion strains, strain wtn01, hits give low values 1 | S. cerevisiae strains, strain wild type, hits give low values 1.02
